High-throughput results deposited in PubChem by several laboratories.
The list is not random: actives were taken first. Their share in the collection is about 4.7%.
Efflux pump inh: inhibitors of Candida efflux pumps in yeast, primary screen, S. cerevisiae, Nile Red, multiplex; S. cerevisiae Candida pump triplex; inhibition, % at 10 µM; hit rate 0.44% among 330,000; AID 485275, 2010;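 active = plate passing quality check with inhibition over a set limit, or well fluorescence over plate mean plus 4 SD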;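 note: Nile Red retained in pooled yeast measured as flow cytometry median fluorescence; 0% = buffer negative control and 100% = Enniatin B positive control; higher means more Nile Red kept so more efflux inhibition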
PABP polyA inh: PABP poly(A) RNA binding inhibitors, primary screen, biochemical, fluorescence polarization, uHTS; Polyadenylate-binding protein 1 (Homo sapiens), P11940; inhibition, % at 35 µM; hit rate 1% among 290,000;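 note: calls also rest on retests at 20 µM and on dose response follow-up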
eIF4H FP inh: human eIF4H binding inhibitors, primary screen, translation initiation inhibitor project, biochemical, uHTS, fluorescence polarization | eIF4H fluorescence polarization binding assay | inhibition, % at 35 µM | hit rate 0.94% among 290,000 | AID 2012, 2009 | Eukaryotic translation initiation factor 4H (Homo sapiens), Q15056;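 note: calls also rest on retests at 20 µM and on dose response follow-up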
MLLE-PAM2 inh: inhibitors of PABP1 MLLE–PAM2 peptide binding, primary screen, biochemical, fluorescence polarization, FITC-PAM2, GST-MLLE | hit rate 0.36% among 360,000 | inhibition, % at 20 µM | AID 588489, 2011; in the data active = inhibition above about 35%, passing the limit was not always enough;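 note: plate controls were DMSO wells with GST-MLLE for no effect and wells lacking GST-MLLE protein for full effect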
UBC9 SUMO inh: inhibitors of in vitro SUMOylation cascade, primary screen, biochemical, HTRF, uHTS. hit rate 0.36% among 290,000. SUMO-conjugating enzyme UBC9 (Homo sapiens), P63279. HTRF SUMOylation assay, SAE1/SAE2 + UBC9. AID 2006, 2009. inhibition, % at 35 µM; in the data active = inhibition above about 50%, passing the limit was not always enough; inconclusive = no clear call, values can overlap the other calls
ALR H2O2 inh: inhibitors of human ALR sulfhydryl oxidase, primary screen, biochemical, H2O2 detection, HRP-luminol luminescence, single point; FAD-linked sulfhydryl oxidase ALR (Homo sapiens), P55789; purified ALR, DTT oxidation; inhibition, % (no concentration beside the values); hit rate 3.8% among 290,000;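 active = mean replicate inhibition above about 79%, with every replicate also reaching it, limit read from the data; inconclusive = only one of the two criteria met; inactive = mean below limit and not every replicate reaching it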
Target sequence (P55789 whole entry, looked up): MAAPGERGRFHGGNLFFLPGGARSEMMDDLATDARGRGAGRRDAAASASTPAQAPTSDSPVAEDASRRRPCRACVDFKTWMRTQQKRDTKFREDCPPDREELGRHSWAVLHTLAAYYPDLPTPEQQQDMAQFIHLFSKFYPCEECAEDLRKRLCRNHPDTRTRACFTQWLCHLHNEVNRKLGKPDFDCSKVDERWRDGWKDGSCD
An asterisk follows results filed as active; ? = inconclusive; · = no result given; + = active, no number. Unless noted, the rule behind the calls is not given here.

SMILES	Efflux pump inh	PABP polyA inh	eIF4H FP inh	MLLE-PAM2 inh	UBC9 SUMO inh	ALR H2O2 inh
COc1ccc(-c2ccc(=O)n(Cc3ccccc3)n2)cc1	0	12	5	6	16	-4
Cc1ccc(-c2nc(CS(=O)CC(=O)NCCN3CCOCC3)c(C)o2)cc1 (configuration not stated)	0	3	7	9	11	99*
Cc1cc(C)nc(SCc2cc(=O)c(OC(=O)c3cc([N+](=O)[O-])ccc3Cl)co2)n1	-1	30	10	13	-8	94*
CC1(C)CC(=O)C(C(C2=C(O)CC(C)(C)CC2=O)c2ccc(O)c([N+](=O)[O-])c2)=C(O)C1	0	20	3	40	17	97*
C=CCN1C(=O)/C(=C2/Sc3ccccc3N2CC)SC1=S	0	8	44	0	0	5
C/C(=N\Nc1ccc([N+](=O)[O-])cc1)c1ccc(N)cc1	0	14	-2	-9	2	98*
CCOC(=O)CSc1nc2sc3c(c2c(=O)n1-c1ccc(OCC)cc1)CCN(C)C3	0	-5	-4	-9	22	94*
COc1cc(/C=C(/NC(=O)c2ccccc2)C(=O)Nc2ccccc2)c([N+](=O)[O-])cc1OC	0	-9	-4	-18	5	-8
N#CCC(=O)Nc1ccc(C(=O)OCC(=O)NCc2ccc3c(c2)OCO3)cc1	0	·	·	-13	·	99*
Cc1cccc(N2CCN(C(=O)c3cccc(S(=O)(=O)N4CCOCC4)c3)CC2)c1C	·	·	·	14	·	·
O=C(O)CCCCCNc1nc(=S)[nH]c2ccccc12	0	4	-1	-16	-9	82*
CN(C(=O)c1cccc(NC(=O)Cc2ccc(NC(=O)C3CCN(C(=O)C4CCC4)CC3)cc2)c1)C1CCC1	·	·	·	6	·	·
COc1cccc(NC(=O)C2CCN(C(=O)NC3CCCCC3)CC2)c1	0	-13	-10	-1	7	0
Cn1cccc1C(NC(=O)c1ccccc1)C(Cl)(Cl)Cl (configuration not stated)	0	2	2	-1	5	-5
COc1ccc(NC(=O)CCNS(=O)(=O)c2ccc3c(c2)CCC(=O)N3)cc1	0	5	-1	-12	-10	-3
COc1ccc(CCN2CC(C(=O)N(C)Cc3cccnc3)CC2=O)cc1OC (configuration not stated)	0	·	·	7	·	4
C/C(=N\NC(=O)CSc1nc2ccccc2o1)c1cccc(O)c1	0	0	3	-4	5	·
CCOC(=O)CSc1n[nH]c(-c2ccco2)n1	0	3	-4	-24	13	·
O=C(COc1ccc([N+](=O)[O-])cc1)NNC(=O)Nc1cccc(F)c1	0	-5	-12	-15	-4	6
COC(=O)/C=c1/s/c(=C(\C#N)C(=O)NCc2ccco2)n(-c2ccccc2)c1=O	0	3	10	-34	0	7
CC1(C)Cc2c(c(-c3ccco3)[nH]c(=O)c2C#N)CS1	0	118	122	61*	33	-12
C=C(C)C(=O)Nc1cccc(C2=NOC3(C2)C[C@@H](C(N)=O)N(C(=O)C2(C)CC2)C3)c1 (some centres not stated)	0	70*	100*	3	-7	·
COc1ccc(C2=NN(C(=O)CSc3nc(=O)n4cc(C)ccc4n3)C(c3ccc(C)cc3)C2)cc1 (configuration not stated)	0	·	·	-6	·	2
O=c1c2c(nc3cc(-c4ccc(Cl)cc4)[nH]n13)CCS2	0	0.7*	?	5	15	·
CC(=O)C1=C(O)C(=O)N(c2ccc(O)cc2)C1c1cccc(F)c1 (configuration not stated)	0	7	-1	1	4	82*
SMILES	Efflux pump inh	PABP polyA inh	eIF4H FP inh	MLLE-PAM2 inh	UBC9 SUMO inh	ALR H2O2 inh
Cc1ccc([N+](=O)[O-])cc1N=Nc1c(-c2ccc([N+](=O)[O-])cc2)[nH]n(C(N)=S)c1=O	·	1	64	31	22	·
N#C/C(=C\c1ccc(O)cc1)C(=O)N1CCCC1	0	-15	-4	2	18	81*
COc1ccc(OCC(=O)N/N=C2\CCCCc3ccccc32)cc1	0	-8	8	-2	2	-5
Cc1ccc(NC(=O)CSc2nc(N)cc(=O)[nH]2)cc1Cl	0	-10	0	25	12	95*
CSc1nnc(C)c(=O)n1COC(=O)c1ccc(S(=O)(=O)N2CCCC2)cc1	0	9	8	6	-4	4
C/C(=N/OC(=O)c1ccc(C)cc1)c1cccs1	0	1	-8	-13	-9	-18
Cc1occc1C(=O)N1CCCC(Nc2ccc(C(C)C)cc2)C1 (configuration not stated)	0	5	-7	-2	1	99*
O=C(O)/C=C\c1cn(-c2ccccc2)nc1-c1cc2ccccc2o1	0	12	-10	-5	59*	64
O=S(=O)(NN=C1CCCCCCC1)c1ccccc1	·	·	·	10	·	·
O=C(Nc1nc(=O)c2ccccc2s1)c1ccc(F)cc1	0	-7	-3	38*	6	9
CCCCC(CCC(=O)O)(C(=O)OCC)c1csc(Nc2ccccc2)n1 (configuration not stated)	0	-7	-9	2	16	96*
Nc1ccc(N2CCN(C(=O)c3ccco3)CC2)cc1	0	-11	6	-2	-6	99*
COc1ccc(CNC(=O)COC(=O)/C=C/c2cccc(Br)c2)cc1OC	0	6	-2	-15	-2	1
COC(=O)c1c(NC(=O)/C=C/c2ccco2)sc2c1CCC2	0	·	·	-31	26	92*
O=c1c2ccc([N+](=O)[O-])c3cccc(c32)c2nc3ccccc3n12	0	11	13	·	-13	-2
CSc1cccc(NC(=O)/C=C/c2ccco2)c1	0	+	57*	-3	30	-83
O=C(NCc1ccon1)C1CCC(=O)N(CCc2ccc(Cl)cc2)C1 (configuration not stated)	0	9	6	-1	4	0
COc1ccc(S(=O)(=O)N2CCC(C(=O)NCCCc3ccccc3)CC2)cc1	0	·	·	-6	·	-2
CCOC(=O)C1CCN(C(=O)CSc2c3c(nc4ccccc24)CCC3)CC1	0	11	-5	-3	5	-6
O=C(Nc1ccc2c(c1)CCC2)C1CCCN(c2ncccn2)C1 (configuration not stated)	0	0	-4	11	-14	2
N=C1/C(=C\c2ccc(SCc3ccccc3)o2)C(=O)N=C2SC(CC(=O)N3CCOCC3)=NN12	0	34	30	-36	11	98*
CCC(c1nnnn1Cc1ccc(OC)cc1)N(CCCO)Cc1cc2cc3c(cc2[nH]c1=O)OCO3 (configuration not stated)	0	7	5	15	7	-34
CC1=CC(C)(C(Cl)(Cl)Cl)C(C)=CC1=NO (configuration not stated)	·	·	·	-1	·	·
